Reference: the supplement of paper PMC10849652
Of roughly 7,900 targets only a part is listed; those with a hit were picked by preference. About 0.6% of all pairs of compound and target were hits.

Assays:
Assay in all cases: log2 fold change, soluble protein after heating vs DMSO (PISA); higher = thermal stabilisation; K562 cells, 10 uM, 30 min; active = over 0.2 and 3.5 SD of the protein, either way, in both replicates (recomputed)
saracatinib = compound: CN1CCN(CCOc2cc(OC3CCOCC3)c3c(Nc4c(Cl)ccc5c4OCO5)ncnc3c2)CC1 [saracatinib]
In short: (§1)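 Quantification of soluble protein used TMTpro 16plex LC-MS/MS, with channel sums equalised. Samples were the supernatant after 21,000xg for 90 min of pooled aliquots from K562 cells (2×10^6 cells/mL) treated with 10 μM compound for 30 min, heated for 3 min over 48°C-58°C, and extracted in PBS with 0.5% NP-40 at 4°C. Values, from duplicates, describe thermal stability against control samples on a log2 fold-change scale.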

sotrastaurin = compound: CN1CCN(c2nc(C3=C(c4c[nH]c5ccccc45)C(=O)NC3=O)c3ccccc3n2)CC1 [sotrastaurin]
In short: as §1

alvocidib = compound: CN1CC[C@H](c2c(O)cc(O)c3c(=O)cc(-c4ccccc4Cl)oc23)[C@H](O)C1 [alvocidib]
In short: as §1

Tubastatin A = compound: CN1CCc2c(c3ccccc3n2Cc2ccc(C(=O)NO)cc2)C1 [Tubastatin A]
In short: as §1

[1] = compound: CNC(=O)C1=CC=CC=C1NC2=NC(=NC=C2Cl)NC3=C(C=C(C=C3)N4CCOCC4)OC
In short: as §1

defactinib = compound: CNC(=O)c1ccc(Nc2ncc(C(F)(F)F)c(NCc3nccnc3N(C)S(C)(=O)=O)n2)cc1 [defactinib]
In short: as §1

rucaparib = compound: CNCc1ccc(-c2[nH]c3cc(F)cc4c3c2CCNC4=O)cc1 [rucaparib]
In short: as §1

[2] = compound: CNc1nc(-c2ccc3c(N)n[nH]c3c2)cc(N2C[C@@H](C(=O)NC3CCCCC3)CC[C@H]2C)n1
In short: as §1

encorafenib = compound: COC(=O)N[C@@H](C)CNc1nccc(-c2cn(C(C)C)nc2-c2cc(Cl)cc(NS(C)(=O)=O)c2F)n1 [encorafenib]
In short: as §1

[3] = compound: COC(=O)[C@H](CCSC)NC(=O)C1=C(C=C(C=C1)NC[C@H](CS)N)C2=CC=CC=C2
In short: as §1

Measured: log2 fold change

MAD2L1 (UniProt Q13257)
inactive: saracatinib 0.037 | sotrastaurin -0.056 | alvocidib -0.109 | Tubastatin A 0.01 | [1] 0.05 | defactinib -0.112 | rucaparib -0.058 | [2] -0.046 | encorafenib -0.007 | [3] -0.04

MEPCE (UniProt Q7L2J0)
inactive: saracatinib -0.019 | sotrastaurin -0.022 | alvocidib -0.112 | Tubastatin A -0.104 | [1] -0.052 | defactinib -0.192 | rucaparib -0.056 | [2] 0.049 | encorafenib 0.067 | [3] -0.077

METAP1D (UniProt Q6UB28)
Sequence of UniProt Q6UB28 (Q6UB28 whole entry, looked up): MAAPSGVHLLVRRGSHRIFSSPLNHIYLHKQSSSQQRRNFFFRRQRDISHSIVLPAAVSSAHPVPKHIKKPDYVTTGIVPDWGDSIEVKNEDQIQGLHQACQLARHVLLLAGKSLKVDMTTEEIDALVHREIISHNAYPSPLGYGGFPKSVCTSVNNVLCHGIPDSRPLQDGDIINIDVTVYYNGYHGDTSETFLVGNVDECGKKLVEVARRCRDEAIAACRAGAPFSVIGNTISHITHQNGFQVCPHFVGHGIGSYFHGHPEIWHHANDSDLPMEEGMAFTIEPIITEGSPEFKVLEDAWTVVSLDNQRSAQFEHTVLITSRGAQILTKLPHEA
inactive: saracatinib 0.088 | sotrastaurin -0.042 | alvocidib -0.086 | Tubastatin A -0.181 | [1] 0.036 | defactinib 0.013 | rucaparib -0.074 | [2] 0.04 | encorafenib 0.006 | [3] 0.006

MAP4 (UniProt E7EVA0)
inactive: saracatinib 0.03 | sotrastaurin -0.015 | alvocidib 0.127 | Tubastatin A 0.041 | [1] -0.059 | defactinib 0.099 | rucaparib 0.209 | [2] 0.043 | encorafenib 0.017 | [3] 0.032

MCCC2 (UniProt Q9HCC0)
active: [1] -0.274
inactive: saracatinib 0.033 | sotrastaurin 0.018 | alvocidib 0 | Tubastatin A 0.004 | defactinib 0.008 | rucaparib 0.012 | [2] -0.05 | encorafenib -0.033 | [3] -0.003

KEL (UniProt P23276)
inactive: saracatinib 0.09 | sotrastaurin -0.009 | alvocidib -0.044 | Tubastatin A 0.004 | [1] -0.091 | defactinib -0.038 | rucaparib 0.006 | [2] -0.026 | encorafenib -0.061 | [3] 0.03

MIA2 (UniProt Q96PC5)
inactive: saracatinib 0.003 | sotrastaurin -0.106 | alvocidib -0.052 | Tubastatin A -0.013 | [1] 0.021 | defactinib -0.085 | rucaparib 0.074 | [2] -0.001 | encorafenib 0.07 | [3] 0.037

MED17 (UniProt Q9NVC6)
Sequence of UniProt Q9NVC6 (Q9NVC6 whole entry, looked up): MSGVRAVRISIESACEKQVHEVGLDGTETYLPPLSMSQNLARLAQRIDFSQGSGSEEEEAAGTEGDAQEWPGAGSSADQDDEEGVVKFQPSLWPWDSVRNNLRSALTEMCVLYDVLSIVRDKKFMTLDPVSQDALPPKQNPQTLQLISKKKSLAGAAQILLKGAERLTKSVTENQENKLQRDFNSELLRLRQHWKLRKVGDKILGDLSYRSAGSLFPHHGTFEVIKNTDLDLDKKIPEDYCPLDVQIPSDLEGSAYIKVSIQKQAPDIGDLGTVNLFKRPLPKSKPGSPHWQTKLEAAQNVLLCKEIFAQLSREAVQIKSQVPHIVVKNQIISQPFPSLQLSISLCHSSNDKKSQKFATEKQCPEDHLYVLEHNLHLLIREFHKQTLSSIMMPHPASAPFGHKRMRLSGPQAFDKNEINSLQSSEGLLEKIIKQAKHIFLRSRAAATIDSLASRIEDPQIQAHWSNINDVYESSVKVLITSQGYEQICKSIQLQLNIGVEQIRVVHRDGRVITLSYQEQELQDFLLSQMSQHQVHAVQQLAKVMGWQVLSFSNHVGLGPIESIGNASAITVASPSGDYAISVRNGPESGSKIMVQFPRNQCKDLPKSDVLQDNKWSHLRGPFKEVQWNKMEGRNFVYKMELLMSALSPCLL
inactive: saracatinib -0.063 | sotrastaurin -0.145 | alvocidib -0.009 | Tubastatin A 0.009 | [1] -0.049 | defactinib -0.021 | rucaparib 0.109 | [2] 0.031 | encorafenib -0.081 | [3] 0.055

MAPKAPK2 (UniProt P49137)
inactive: saracatinib 0.077 | sotrastaurin -0.035 | alvocidib 0 | Tubastatin A -0.006 | [1] -0.01 | defactinib -0.013 | rucaparib 0 | [2] -0.022 | encorafenib 0.139 | [3] 0.023

LNPK (UniProt Q9C0E8)
Sequence of UniProt Q9C0E8 (Q9C0E8 whole entry, looked up): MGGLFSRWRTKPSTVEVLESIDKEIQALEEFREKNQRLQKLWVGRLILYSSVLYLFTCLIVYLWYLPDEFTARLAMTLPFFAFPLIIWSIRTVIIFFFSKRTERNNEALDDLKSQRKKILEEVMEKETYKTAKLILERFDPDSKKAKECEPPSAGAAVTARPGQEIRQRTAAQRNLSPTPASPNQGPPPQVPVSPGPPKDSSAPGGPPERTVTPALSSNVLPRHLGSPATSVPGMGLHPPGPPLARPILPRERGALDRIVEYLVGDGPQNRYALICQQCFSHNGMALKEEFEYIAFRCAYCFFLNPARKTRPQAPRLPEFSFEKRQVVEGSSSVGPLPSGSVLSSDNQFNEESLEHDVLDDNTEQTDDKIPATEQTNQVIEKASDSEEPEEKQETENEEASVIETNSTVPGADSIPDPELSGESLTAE
inactive: saracatinib 0.085 | sotrastaurin 0.047 | alvocidib -0.006 | Tubastatin A -0.034 | [1] 0.012 | defactinib 0.009 | rucaparib -0.015 | [2] -0.045 | encorafenib -0.013 | [3] 0.039

ILK (UniProt Q13418)
Sequence of UniProt Q13418 (Q13418 whole entry, looked up): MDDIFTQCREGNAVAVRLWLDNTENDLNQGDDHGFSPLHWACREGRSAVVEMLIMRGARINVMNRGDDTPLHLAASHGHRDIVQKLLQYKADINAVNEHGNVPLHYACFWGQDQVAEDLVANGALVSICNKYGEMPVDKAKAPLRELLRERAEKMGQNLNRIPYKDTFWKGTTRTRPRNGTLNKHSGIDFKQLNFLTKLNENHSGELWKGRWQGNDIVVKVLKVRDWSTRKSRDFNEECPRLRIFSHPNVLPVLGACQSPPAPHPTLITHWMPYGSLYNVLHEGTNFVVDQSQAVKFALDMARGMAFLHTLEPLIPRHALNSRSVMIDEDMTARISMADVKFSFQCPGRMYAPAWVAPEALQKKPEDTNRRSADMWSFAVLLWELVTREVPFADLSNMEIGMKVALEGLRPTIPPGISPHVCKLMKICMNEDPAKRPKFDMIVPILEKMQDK
inactive: saracatinib -0.119 | sotrastaurin 0.043 | alvocidib -0.107 | Tubastatin A 0.01 | [1] -0.034 | defactinib 0 | rucaparib 0.026 | [2] 0.031 | encorafenib 0.03 | [3] 0.06

LSS (UniProt P48449)
Sequence of UniProt P48449 (P48449 whole entry, looked up): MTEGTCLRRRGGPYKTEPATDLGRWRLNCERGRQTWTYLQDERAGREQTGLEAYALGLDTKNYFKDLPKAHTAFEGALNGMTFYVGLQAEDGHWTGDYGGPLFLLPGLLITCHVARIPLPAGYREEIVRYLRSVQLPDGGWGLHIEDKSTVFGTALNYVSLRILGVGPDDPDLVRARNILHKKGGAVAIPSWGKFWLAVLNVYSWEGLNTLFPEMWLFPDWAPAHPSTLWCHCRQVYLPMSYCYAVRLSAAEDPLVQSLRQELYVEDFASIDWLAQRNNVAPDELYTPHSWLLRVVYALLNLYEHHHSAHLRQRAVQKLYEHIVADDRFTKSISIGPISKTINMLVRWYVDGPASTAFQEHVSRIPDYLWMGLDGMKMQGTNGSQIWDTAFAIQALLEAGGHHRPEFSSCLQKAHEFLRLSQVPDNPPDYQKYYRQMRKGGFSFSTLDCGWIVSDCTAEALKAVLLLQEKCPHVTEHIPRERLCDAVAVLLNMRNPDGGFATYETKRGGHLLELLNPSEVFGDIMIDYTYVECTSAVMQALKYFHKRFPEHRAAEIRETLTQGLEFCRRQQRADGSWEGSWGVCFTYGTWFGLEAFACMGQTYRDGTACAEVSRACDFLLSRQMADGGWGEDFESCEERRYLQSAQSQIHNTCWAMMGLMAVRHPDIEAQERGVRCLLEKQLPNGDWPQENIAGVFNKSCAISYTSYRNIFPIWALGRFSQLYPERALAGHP
active: rucaparib 0.595
inactive: saracatinib 0.172 | sotrastaurin 0.016 | alvocidib -0.066 | Tubastatin A 0.103 | [1] -0.091 | defactinib -0.015 | [2] -0.001 | encorafenib 0.118 | [3] 0.074

MAP3K7 (UniProt O43318)
inactive: saracatinib -0.07 | sotrastaurin -0.146 | alvocidib -0.072 | Tubastatin A 0.054 | [1] 0.023 | defactinib -0.023 | rucaparib 0.099 | [2] -0.035 | encorafenib 0.1 | [3] -0.011

MAGEC2 (UniProt Q9UBF1)
Sequence of UniProt Q9UBF1 (Q9UBF1 whole entry, looked up): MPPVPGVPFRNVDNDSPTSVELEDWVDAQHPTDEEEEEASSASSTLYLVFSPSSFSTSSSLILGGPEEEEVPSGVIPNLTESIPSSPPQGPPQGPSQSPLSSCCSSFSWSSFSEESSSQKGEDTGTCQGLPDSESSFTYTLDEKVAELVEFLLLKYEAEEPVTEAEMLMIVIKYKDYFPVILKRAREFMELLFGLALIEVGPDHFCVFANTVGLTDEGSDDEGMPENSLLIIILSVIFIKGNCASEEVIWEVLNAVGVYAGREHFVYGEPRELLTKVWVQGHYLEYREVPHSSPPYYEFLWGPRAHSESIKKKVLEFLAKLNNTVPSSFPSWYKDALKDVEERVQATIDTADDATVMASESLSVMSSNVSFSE
inactive: saracatinib 0.092 | sotrastaurin -0.068 | alvocidib -0.034 | Tubastatin A -0.013 | [1] 0.015 | defactinib -0.056 | rucaparib -0.021 | [2] -0.082 | encorafenib 0.079 | [3] 0.003

JMJD6 isoform 3 (UniProt Q6NYC1)
inactive: saracatinib -0.01 | sotrastaurin -0.018 | alvocidib -0.076 | Tubastatin A -0.122 | [1] 0.081 | defactinib -0.188 | rucaparib 0.061 | [2] -0.016 | encorafenib 0.026 | [3] 0.035

MGST1 (UniProt P10620)
Sequence of UniProt P10620 (P10620 whole entry, looked up): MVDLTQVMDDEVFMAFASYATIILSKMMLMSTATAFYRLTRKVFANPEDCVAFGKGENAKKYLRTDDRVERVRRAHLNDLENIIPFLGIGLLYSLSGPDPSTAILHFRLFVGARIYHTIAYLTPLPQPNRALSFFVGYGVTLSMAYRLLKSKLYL
inactive: saracatinib 0.042 | sotrastaurin -0.013 | alvocidib 0.01 | Tubastatin A -0.174 | [1] 0.009 | defactinib -0.037 | rucaparib 0.003 | [2] 0.021 | encorafenib -0.147 | [3] 0.018

IWS1 (UniProt Q96ST2)
active: alvocidib 0.336
inactive: saracatinib -0.042 | sotrastaurin 0.021 | Tubastatin A 0.04 | [1] -0.054 | defactinib 0.035 | rucaparib 0.032 | [2] -0.034 | encorafenib -0.1 | [3] -0.127

IKZF1 (UniProt Q13422)
inactive: saracatinib 0.038 | sotrastaurin -0.133 | alvocidib -0.127 | Tubastatin A -0.018 | [1] -0.042 | defactinib -0.1 | rucaparib -0.026 | [2] -0.029 | encorafenib -0.052 | [3] -0.008

KLHDC4 (UniProt Q8TBB5)
inactive: saracatinib -0.006 | sotrastaurin -0.037 | alvocidib 0.074 | Tubastatin A -0.072 | [1] 0.02 | defactinib 0.021 | rucaparib 0.115 | [2] -0.029 | encorafenib 0.106 | [3] -0.066

ILVBL (UniProt A1L0T0)
Sequence of UniProt A1L0T0 (A1L0T0 whole entry, looked up): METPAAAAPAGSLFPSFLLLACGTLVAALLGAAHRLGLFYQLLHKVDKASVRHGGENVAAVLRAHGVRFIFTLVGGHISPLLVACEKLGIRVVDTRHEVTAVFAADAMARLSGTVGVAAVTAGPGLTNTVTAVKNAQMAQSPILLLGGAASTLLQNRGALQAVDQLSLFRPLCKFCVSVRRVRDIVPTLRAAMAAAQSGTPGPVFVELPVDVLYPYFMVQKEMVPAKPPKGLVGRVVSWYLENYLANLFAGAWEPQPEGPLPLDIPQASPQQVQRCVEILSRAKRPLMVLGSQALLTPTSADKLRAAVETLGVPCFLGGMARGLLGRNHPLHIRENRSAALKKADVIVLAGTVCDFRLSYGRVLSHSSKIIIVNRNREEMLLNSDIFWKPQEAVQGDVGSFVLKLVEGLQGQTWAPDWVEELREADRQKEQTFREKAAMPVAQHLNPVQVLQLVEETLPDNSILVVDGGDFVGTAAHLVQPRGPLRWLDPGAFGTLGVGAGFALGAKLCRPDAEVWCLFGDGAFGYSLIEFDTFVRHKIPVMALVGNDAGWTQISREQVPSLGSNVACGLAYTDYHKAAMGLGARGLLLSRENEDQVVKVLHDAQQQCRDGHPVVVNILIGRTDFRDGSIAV
inactive: saracatinib -0.022 | sotrastaurin 0.135 | alvocidib -0.162 | Tubastatin A -0.02 | [1] 0.002 | defactinib -0.054 | rucaparib -0.024 | [2] 0.052 | encorafenib 0.059 | [3] 0.019

KPNA1 (UniProt P52294)
inactive: saracatinib -0.014 | sotrastaurin -0.174 | alvocidib -0.019 | Tubastatin A 0.021 | [1] 0.006 | defactinib -0.064 | rucaparib 0.151 | [2] -0.078 | encorafenib 0.197 | [3] 0

MIER1 isoform 12 (UniProt Q8N108)
inactive: saracatinib 0.026 | sotrastaurin -0.024 | alvocidib -0.079 | [1] -0.058 | defactinib -0.13 | rucaparib -0.01 | [2] -0.056 | encorafenib -0.004 | [3] 0.017
active: Tubastatin A 0.297

LRPPRC (UniProt P42704)
inactive: saracatinib -0.281 | sotrastaurin -0.874 | alvocidib -0.58 | Tubastatin A 0.316 | [1] -0.241 | defactinib -0.346 | rucaparib 0.395 | [2] -0.175 | encorafenib 0.116 | [3] -0.103

KNTC1 (UniProt P50748)
inactive: saracatinib -0.034 | sotrastaurin -0.051 | alvocidib 0.013 | Tubastatin A 0.018 | [1] 0.033 | defactinib -0.044 | rucaparib 0.021 | [2] -0.076 | encorafenib 0.077 | [3] -0.041

LENG8 (UniProt Q96PV6)
inactive: saracatinib -0.112 | sotrastaurin -0.043 | alvocidib -0.074 | Tubastatin A -0.021 | [1] -0.125 | defactinib -0.316 | rucaparib 0.044 | [2] 0.133 | encorafenib 0.129 | [3] -0.133

KDM1A isoform 2 (UniProt O60341)
inactive: saracatinib -0.061 | sotrastaurin -0.139 | alvocidib -0.108 | Tubastatin A 0.127 | [1] -0.032 | defactinib -0.065 | rucaparib 0.14 | [2] 0.021 | encorafenib 0.052 | [3] -0.032

KCTD2 (UniProt Q14681)
inactive: saracatinib -0.276 | sotrastaurin 0.226 | alvocidib 0.188 | Tubastatin A 0.015 | [1] -0.076 | defactinib 0.038 | rucaparib 0.066 | [2] -0.243 | encorafenib -0.128 | [3] 0.082

IGFBP4 (UniProt P22692)
Sequence of UniProt P22692 (P22692 whole entry, looked up): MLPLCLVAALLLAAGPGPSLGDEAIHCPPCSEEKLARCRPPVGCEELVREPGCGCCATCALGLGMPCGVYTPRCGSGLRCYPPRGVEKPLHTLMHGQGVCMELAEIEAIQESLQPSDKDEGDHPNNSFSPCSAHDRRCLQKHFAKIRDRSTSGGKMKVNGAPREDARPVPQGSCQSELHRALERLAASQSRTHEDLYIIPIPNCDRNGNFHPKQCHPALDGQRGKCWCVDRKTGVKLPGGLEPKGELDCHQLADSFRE
inactive: saracatinib 0.004 | sotrastaurin 0.114 | alvocidib 0.063 | Tubastatin A -0.034 | [1] -0.044 | defactinib 0.036 | rucaparib 0.007 | [2] -0.019 | encorafenib -0.034 | [3] 0.014

LIMA1 isoform 4 (UniProt Q9UHB6)
Sequence of UniProt Q9UHB6 (Q9UHB6 whole entry, looked up): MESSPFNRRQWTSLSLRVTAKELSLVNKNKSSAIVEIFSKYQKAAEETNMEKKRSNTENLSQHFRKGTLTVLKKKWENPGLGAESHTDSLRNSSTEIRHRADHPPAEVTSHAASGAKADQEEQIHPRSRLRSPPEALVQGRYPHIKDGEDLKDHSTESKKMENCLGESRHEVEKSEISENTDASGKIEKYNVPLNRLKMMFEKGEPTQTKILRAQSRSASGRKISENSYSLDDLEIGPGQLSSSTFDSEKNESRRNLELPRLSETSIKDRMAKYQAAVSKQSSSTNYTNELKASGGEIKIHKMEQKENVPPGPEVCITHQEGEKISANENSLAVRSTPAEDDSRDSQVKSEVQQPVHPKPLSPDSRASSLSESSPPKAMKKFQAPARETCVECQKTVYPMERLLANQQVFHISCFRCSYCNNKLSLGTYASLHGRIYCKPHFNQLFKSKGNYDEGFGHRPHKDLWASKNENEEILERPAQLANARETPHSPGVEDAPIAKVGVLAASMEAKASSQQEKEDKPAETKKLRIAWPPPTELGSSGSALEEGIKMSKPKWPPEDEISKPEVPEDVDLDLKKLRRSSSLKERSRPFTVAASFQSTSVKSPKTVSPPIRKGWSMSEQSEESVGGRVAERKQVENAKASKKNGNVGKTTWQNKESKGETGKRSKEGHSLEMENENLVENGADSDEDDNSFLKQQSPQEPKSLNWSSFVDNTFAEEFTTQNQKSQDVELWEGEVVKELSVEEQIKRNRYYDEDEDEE
inactive: saracatinib 0.046 | sotrastaurin -0.109 | alvocidib 0.111 | Tubastatin A 0.014 | [1] -0.033 | defactinib -0.015 | rucaparib 0.074 | [2] -0.089 | encorafenib 0.017 | [3] 0.01
